Assay results from PubChem BioAssay (Tox21).
Inconclusive results are not listed. Unmarked numbers belong to inactive results. The call rests on the fitted dose curve.
On the % scale 0 is the no-effect control and ±100 the full control effect.

Each molecule was assayed against Peroxisome proliferator-activated receptor delta (Homo sapiens) (UniProt Q03181) (assay: qHTS assay to identify small molecule agonists of the peroxisome proliferator-activated receptor delta (PPARd) signaling pathway (AID 743212)). Conditions: HEK293H PPARd-UAS-bla, beta-lactamase FRET ratio, 17 h; series mostly up to 62.6 µM; activation: at the top concentration.
Sequence of Peroxisome proliferator-activated receptor delta (Homo sapiens) (Q03181 whole entry, looked up): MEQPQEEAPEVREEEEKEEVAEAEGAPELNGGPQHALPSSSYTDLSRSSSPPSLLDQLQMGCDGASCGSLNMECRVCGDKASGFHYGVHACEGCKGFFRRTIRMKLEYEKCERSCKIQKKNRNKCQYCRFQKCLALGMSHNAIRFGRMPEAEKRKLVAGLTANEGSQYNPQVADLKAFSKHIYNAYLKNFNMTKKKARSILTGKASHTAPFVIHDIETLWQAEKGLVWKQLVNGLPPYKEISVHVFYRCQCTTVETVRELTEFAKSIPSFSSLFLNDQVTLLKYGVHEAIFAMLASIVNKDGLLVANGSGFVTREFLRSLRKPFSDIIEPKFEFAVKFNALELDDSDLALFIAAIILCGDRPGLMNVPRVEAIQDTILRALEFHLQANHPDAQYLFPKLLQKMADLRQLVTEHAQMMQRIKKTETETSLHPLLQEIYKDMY
Source text: U.S. Tox21 Program National Center for Advancing Translational Sciences [NCATS] NIH Chemical Genomics Center [NCGC] U.S. Environmental Protection Agency [EPA] National Institutes of Environmental Health Sciences [NIEHS] National Toxicology Program [NTP] U.S. Food and Drug Administration [FDA] Tox21 Assay Overview: The peroxisome proliferator-activated receptors (PPARs) are lipid-activated transcription factors of the nuclear receptor superfamily with three distinct subtypes namely PPAR alpha, PPAR delta (PPARd) and PPAR gamma. All these subtypes heterodimerizes with Retinoid X receptor (RXR) and have different physiological functions. […] To identify the compounds that activate PPAR-delta signaling, GeneBLAzer PPAR delta UAS-bla HEK293H cell line (Invitrogen, Carlsbad, CA, USA) containing a beta-lactamase reporter gene under the control of an Upstream Activator Sequence (UAS) was used to screen the Tox21 compound library.
Tox21 Assay Protocol Summary: PPARd-bla cells were dispensed at 3000 cells/6uL/well in 1536-well black wall/clear bottom plates using a Multidrop Combi (Thermo Fisher Scientific, Waltham, MA) dispenser. After the assay plates were incubated at 37 C and 5% CO2 for 5 h, 23 nL of compounds dissolved in DMSO, positive controls or DMSO only was transferred to the assay plate by a Pintool station (Kalypsys, San Diego, CA). The assay plates were incubated at 37C for 17 h. After 1 uL of LiveBLAzerTM B/G FRET substrate was added using a Bioraptr Flying Reagent Dispenser (FRD) workstation (Beckman Coulter, Indianapolis, IN, USA), the plates were incubated at room temperature for 2 h, and fluorescence intensity was measured by an Envision plate reader (PerkinElmer, Shelton, CT).
For `CSc1nc(NC2CC2)nc(NC(C)(C)C)n1`, the “activation” value was 0.365%.
For `CC(C)[C@H](N)C(=O)OCCOCn1cnc2c(=O)[nH]c(N)nc21`, the “activation” value was 0.212%.
`CN(C)CCn1nnnc1SCC1=C(C(=O)O)N2C(=O)[C@@H](NC(=O)Cc3csc(N)n3)[C@H]2SC1` was tested, and the “activation” value was 0.447%.
`CC(C=O)Cc1ccc(C(C)C)cc1` (stereo not given) was tested, and the “activation” value was -0.795%.
With `O=C(O)c1cccc(C(=O)O)n1` the “activation” value was -0.72%.
In the case of `C=CCSCC1Nc2cc(Cl)c(S(N)(=O)=O)cc2S(=O)(=O)N1` (stereo not given), the “activation” value was 1.01%.
In the case of `CNc1ncnc2nc[nH]c12`, the “activation” value was -0.963% [at 81.1 µM].
In the case of `CC(C)COC(=O)C(C)C`, the “activation” value was 0.546%.
In the case of `Cc1ccc(Nc2ccc(O)c3c2C(=O)c2ccccc2C3=O)cc1`, the “activation” value was 2.29%.
In the case of `COc1nc(C)nc(N)n1`, the “activation” value was -2.08%.
For `COCCOC(=O)CC#N`, the “activation” value was 0.713%.
In the case of `c1ccc2cnncc2c1`, the “activation” value was 4.46%.
With `C=CC(=O)N1CCOCC1` the “activation” value was 0.384%.
For `CC(C)CCCC(C)CCCC(C)CCCCC(C)CCCC(C)CCCC(C)C` (stereo not given), the “activation” value was 2.17%.
In the case of `N#CCN(CC#N)CCN(CC#N)CC#N`, the “activation” value was 6.02%.
For `CN(C)N=Nc1ccccc1`, the “activation” value was 6.51%.
With `CCCCCCC(=O)OCC` the “activation” value was 9.6%.
`C#CC(O)CCCCC` (stereo not given) was tested, and the “activation” value was -2.1% [at 81.1 µM].
With `O=C1OC(=O)c2cc([N+](=O)[O-])ccc21` the “activation” value was 3.65%.
For `COC(C(=O)O)c1ccccc1` (stereo not given), the “activation” value was -3.39%.
`CC1=CC(=O)CCC1` was tested, and the “activation” value was -3.55%.
`CCO[Si](C)(OCC)OCC` was tested, and the “activation” value was -2.98%.
`C=CCOCC(O)CS(=O)(=O)O` (stereo not given) was tested, and the “activation” value was 2.35% [at 81.1 µM].
In the case of `CCN1CCN(c2cc3c(cc2F)c(=O)c(C(=O)O)cn3C2CC2)CC1`, the “activation” value was -3.48%.
For `CCC(=O)Nc1cccc(N)c1`, the “activation” value was -0.0342%.
With `Cc1ccc(N)cc1[N+](=O)[O-]` the “activation” value was -0.559% [at 81.1 µM].
With `CC(C)c1cccc(C(C)C)c1N` the “activation” value was 3.49%.
For `NC(=O)c1ncn([C@@H]2O[C@H](CO)[C@@H](O)[C@H]2O)c1O`, the “activation” value was 4.16%.
In the case of `COC(=O)C1=C(C)NC(C)=C(C(=O)OCC(C)=O)C1c1ccccc1[N+](=O)[O-]` (stereo not given), the “activation” value was -0.0725%.
In the case of `N[C@@H](CS)C(=O)O`, the “activation” value was 0.152% [at 81.1 µM].
`Fc1ccccc1-c1ccccc1` was tested, and the “activation” value was 3.57% [at 81.1 µM].
In the case of `COc1ccc2cc(C=O)ccc2c1`, the “activation” value was -7.59%.
For `CCCCCCCCCCC1CO1` (stereo not given), the “activation” value was 0.332%.
With `O=C(O)C1CCC1` the “activation” value was 0.893%.
With `CC(=O)CCc1ccc(O)cc1` the “activation” value was 2.3%.
For `C=C(C)C(=O)NCCCN(C)C`, the “activation” value was -5.14%.
With `CC(=O)NC(Cc1ccccc1)C(=O)O` (stereo not given) the “activation” value was 8.14%.
With `CNC(=O)c1c(I)c(NC(=O)CCCCC(=O)Nc2c(I)c(C(=O)O)c(I)c(C(=O)NC)c2I)c(I)c(C(=O)O)c1I` the “activation” value was -0.269%.
For `C=C[Si](OC)(OC)OC`, the “activation” value was -6.63%.
For `C1COCCO1`, the “activation” value was -0.426% [at 81.1 µM].
